Laboratory results from PubChem BioAssay.
Measured potencies and affinities stand elsewhere. Inconclusive results are not listed. The source made the active and inactive calls. Unless noted, no rule for the calls is given here.

Assays:
[1] = RMG-1 ovarian cancer cell viability loss – cherry-pick, dose response (AID 687029;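 active = signal drop whose fitted half-maximal concentration is at most twice the top valid dose, in every test run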;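 also: cells exposed to compound for 96 hours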)
[2] = IOSE-T80 viability loss, PAX8-independent line – cell-based, cherry-pick, selectivity assay for PAX8 inhibitor project, dose response (AID 687032;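 active = fitted half-maximal concentration for viability loss no higher than twice the top valid dose, in every repeat run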;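 also: cells exposed to compound for 96 h before reading; 0% = neutral control wells and -100% = 2 µM mitoxantrone kill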)
[3] = CMV-driven luciferase expression suppression in HEK293 – cell-based, luminescence, dry powder, counter-screen for Pax8 inhibitor project, dose response (AID 743020;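 active = signal-lowering compounds whose fitted half-maximal concentration is at or below twice the top tested dose in every run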;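 also: HEK293 cells stably expressing the CMV luciferase reporter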)
[4] = general cell-killing toxicity readout – plate reader, dry powder samples, cytotoxicity control for PAX8 inhibitor project, dose response (AID 743021)
[5] = IGROV1 cell killing – plate reader, dry powder samples, PAX8 inhibitor project, dose response (AID 743043);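 also: more negative means fewer viable cells or more cytotoxicity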
[6] = toxicity toward immortalized ovarian surface epithelium – cell-based, plate reader, dry powder samples, cytotoxicity control for PAX8 inhibitor project, dose response (AID 743045);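 also: 0% = neutral control median and -100% = positive control median; more negative values mean more cell killing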
[7] = A2780 cell killing – plate reader, dry powder samples, cytotoxicity control, dose response (AID 743046);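 also: 0% = neutral control wells and -100% = cytotoxic reference compound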
[8] = OVCAR8 cell viability loss – plate reader, dry powder samples, PAX8 project, dose response (AID 743197)
[9] = OVCAR-3 cell viability loss – plate reader, dry powder samples, PAX8 inhibitor project, dose response (AID 743044); details: max activity: at 35 µM, active compounds read low unless noted

Measured: max activity

C[C@@H]1CCCCO[C@H](CN(C)C(=O)C2CCCCC2)[C@H](C)CN([C@@H](C)CO)C(=O)c2cc(NS(=O)(=O)c3ccc(Cl)cc3)ccc2O1
not listed: [7] | [8] | [9]
inactive: all other assays above

C[C@@H]1CCCCO[C@@H](CN(C)C(=O)NC2CCCCC2)[C@H](C)CN([C@H](C)CO)C(=O)c2cc(NS(=O)(=O)c3ccc(Cl)cc3)ccc2O1
not listed: [7] | [8] | [9]
inactive: all other assays above

COc1ccccc1C#Cc1ccc2c(c1)O[C@@H](CN(C)Cc1cncnc1)[C@H](C)CN([C@H](C)CO)S2(=O)=O
not listed: [8] | [9]
inactive: all other assays above

C[C@@H]1CCCCO[C@@H](CN(C)Cc2ccc(Cl)c(Cl)c2)[C@H](C)CN([C@H](C)CO)C(=O)c2cc(NC(=O)c3ccccc3)ccc2O1
not listed: [7] | [8] | [9]
inactive: all other assays above

C[C@H]1CN([C@@H](C)CO)S(=O)(=O)c2ccc(C#Cc3ccccc3F)cc2O[C@@H]1CN(C)CC1CCOCC1
not listed: [7] | [8] | [9]
inactive: all other assays above

CC(C)NC(=O)N1Cc2cc(C(=O)NCC(F)(F)F)nc(-c3cccc(-c4cc5ccccc5o4)c3)c2[C@H]1CCO
not listed: [7] | [8] | [9]
inactive: all other assays above

C[C@@H]1CN([C@@H](C)CO)S(=O)(=O)c2ccc(C#Cc3ccccc3F)cc2O[C@@H]1CN(C)C(=O)c1ccc2c(c1)OCO2
not listed: [7] | [8] | [9]
inactive: all other assays above

C[C@H]1CN([C@@H](C)CO)S(=O)(=O)c2ccc(C#Cc3ccncc3)cc2O[C@H]1CN(C)C(=O)C1CCCCC1
not listed: [8] | [9]
inactive: all other assays above

COc1cccc(C#Cc2ccc3c(c2)O[C@@H](CN(C)C(=O)c2ccccn2)[C@H](C)CN([C@@H](C)CO)S3(=O)=O)c1
not listed: [8] | [9]
inactive: all other assays above

COc1ccc(S(=O)(=O)Nc2ccc3c(c2)C(=O)N([C@@H](C)CO)C[C@H](C)[C@@H](CN(C)Cc2ccc(C(F)(F)F)cc2)OCCCC[C@@H](C)O3)cc1
not listed: [7] | [8] | [9]
inactive: all other assays above

CC(C)CC#Cc1ccc2c(c1)O[C@H](CN(C)S(=O)(=O)c1ccc(F)cc1)[C@@H](C)CN([C@@H](C)CO)S2(=O)=O
not listed: [8] | [9]
inactive: all other assays above

Cc1ccc(S(=O)(=O)Nc2ccc3c(c2)C(=O)N([C@H](C)CO)C[C@@H](C)[C@H](CN(C)C(=O)Nc2cccc4ccccc24)OCCCC[C@@H](C)O3)cc1
not listed: [8] | [9]
inactive: all other assays above

O=C(C1CCC1)N1CC(=O)N2[C@H](C1)[C@H](c1ccc(C#Cc3cccc(F)c3)cc1)[C@@H]2CO
not listed: [7] | [8] | [9]
inactive: all other assays above

C[C@H]1CCCCO[C@@H](CN(C)S(=O)(=O)c2cccs2)[C@@H](C)CN([C@@H](C)CO)C(=O)c2cc(NS(=O)(=O)c3ccc(Cl)cc3)ccc2O1
not listed: [7] | [8] | [9]
inactive: all other assays above

C[C@@H]1CN([C@H](C)CO)C(=O)c2cc(NC(=O)Nc3ccccc3)ccc2O[C@@H](C)CCCCO[C@@H]1CN(C)CC1CCCCC1
not listed: [8] | [9]
inactive: all other assays above

C[C@H]1CCCCO[C@H](CN(C)Cc2ccc(C(F)(F)F)cc2)[C@@H](C)CN([C@@H](C)CO)C(=O)c2cc(NS(=O)(=O)c3cccs3)ccc2O1
not listed: [8] | [9]
inactive: all other assays above

C[C@@H]1CCCCO[C@@H](CN(C)Cc2ccc(C(F)(F)F)cc2)[C@H](C)CN([C@H](C)CO)C(=O)c2cc(NC(=O)Nc3ccccc3)ccc2O1
not listed: [7] | [8] | [9]
inactive: all other assays above

O=C(Nc1ccc(F)cc1)N1CC(=O)N2[C@@H](CO)[C@@H](c3ccc(C#Cc4ccc(F)cc4)cc3)[C@@H]2C1
not listed: [8] | [9]
inactive: all other assays above

C[C@@H]1CN([C@H](C)CO)S(=O)(=O)c2ccc(-c3ccc(C#N)cc3)cc2O[C@@H]1CN(C)Cc1cccc(F)c1
not listed: [8] | [9]
inactive: all other assays above

C[C@H](CO)N1C[C@H](C)[C@H](CN(C)S(=O)(=O)c2ccc(Cl)cc2)OCCCC[C@H](C)Oc2ccc(NS(=O)(=O)c3ccc(Cl)cc3)cc2C1=O
not listed: [8] | [9]
inactive: all other assays above

C[C@H]1CCCCO[C@@H](CN(C)Cc2ccc(C(F)(F)F)cc2)[C@@H](C)CN([C@@H](C)CO)C(=O)c2cc(NC(=O)Cc3ccccc3)ccc2O1
not listed: [7] | [8] | [9]
inactive: all other assays above

CCSCCc1nnc(NC(=O)Nc2cccc(C(F)(F)F)c2)s1
not listed: [7] | [8] | [9]
inactive: all other assays above

COc1ccc(S(=O)(=O)N2CCCCN3[C@H](CO)[C@@H](c4ccc(C#CC(C)C)cc4)[C@H]3C2)cc1
not listed: [7] | [8] | [9]
inactive: all other assays above

C[C@@H]1CCCCO[C@H](CN(C)Cc2ccccc2)[C@@H](C)CN([C@@H](C)CO)C(=O)c2cc(NC(=O)Nc3ccc(C(F)(F)F)cc3)ccc2O1
not listed: [8] | [9]
inactive: all other assays above

C[C@@H]1CCCCO[C@@H](CN(C)C(=O)NC2CCCCC2)[C@H](C)CN([C@@H](C)CO)C(=O)c2cc(NC(=O)Nc3ccc(C(F)(F)F)cc3)ccc2O1
not listed: [7] | [8] | [9]
inactive: all other assays above

C[C@@H]1CCCCO[C@H](CN(C)S(=O)(=O)c2ccc(Cl)cc2)[C@@H](C)CN([C@@H](C)CO)C(=O)c2cc(NS(=O)(=O)c3ccc(F)cc3)ccc2O1
not listed: [7] | [8] | [9]
inactive: all other assays above

COc1ccccc1S(=O)(=O)N1CC[C@H]2[C@@H](CO)N(C)c3ccc(-c4ccc(C#N)cc4)cc3[C@H]21
not listed: [7] | [9]
inactive: all other assays above

C[C@@H]1CN([C@H](C)CO)C(=O)c2cc(NS(=O)(=O)c3cccs3)ccc2O[C@@H](C)CCCCO[C@@H]1CN(C)Cc1ccc(C(F)(F)F)cc1
not listed: [9]
inactive: all other assays above

O=S(=O)(c1ccccc1F)N1CC[C@H]2[C@H](CO)Nc3ccc(C4=CCCCC4)cc3[C@H]21
not listed: [6] | [8] | [9]
inactive: all other assays above

C[C@@H]1CN([C@H](C)CO)S(=O)(=O)c2ccc(C#Cc3ccc(F)cc3)cc2O[C@H]1CN(C)C(=O)NC1CCCCC1
not listed: [9]
inactive: all other assays above

C[C@@H]1CN([C@@H](C)CO)C(=O)Cc2cc(NC(=O)Nc3ccc(C(F)(F)F)cc3)ccc2O[C@H]1CN(C)C(=O)NC1CCCCC1
not listed: [9]
inactive: all other assays above

CC(C)(C)S(=O)N1Cc2cc(C(=O)NCCCN3CCOCC3)nc(-c3cccc(C#CCC4CCCC4)c3)c2[C@@H]1CCO (stereo not given in full)
not listed: [7] | [9]
inactive: all other assays above

C[C@@H]1CCCCO[C@@H](CN(C)Cc2ccc(C(F)(F)F)cc2)[C@H](C)CN([C@@H](C)CO)C(=O)c2cc(NC(=O)Nc3ccc(F)cc3)ccc2O1
not listed: [9]
inactive: all other assays above

C[C@H](CO)N1C[C@H](C)[C@H](CN(C)Cc2ccc(Cl)c(Cl)c2)OCCCC[C@H](C)Oc2ccc(NS(=O)(=O)c3ccc(F)cc3)cc2C1=O
not listed: [9]
inactive: all other assays above

Cc1ccc(S(=O)(=O)Nc2ccc3c(c2)C(=O)N([C@H](C)CO)C[C@@H](C)[C@@H](CN(C)Cc2ccc4c(c2)OCO4)OCCCC[C@@H](C)O3)cc1
not listed: [7] | [9]
inactive: all other assays above

C[C@@H]1CN([C@H](C)CO)C(=O)c2cc(NS(=O)(=O)c3ccc(Cl)cc3)ccc2O[C@@H](C)CCCCO[C@H]1CN(C)S(=O)(=O)c1ccc(F)cc1
inactive: [1] | [2] | [3] | [4] | [9] 26.2% [at 1 µM, active compounds read low] | [6]
